The list is not random: actives were taken first. Their share in the collection is about 8.9%.
MCF10A rerep = induces DNA re-replication in MCF 10a normal breast cells; Potency, µM (doses to about 46.1 µM), actives largely listed as activators; 2.9% of 350,000 active; MCF 10A DNA re-replication, Hoechst nuclear intensity, 48 h; AID 624296; further: nearly all actives have a fitted effect of over 50% in size
SW480 rerep = induces DNA re-replication in SW480 colon adenocarcinoma cells. SW480 DNA re-replication, Hoechst DNA content imaging, 48 h. Potency, µM (series often up to 46.1 µM), hits mostly activators. 1.8% of 340,000 active; further: nearly all actives have a fitted effect of over 55% in size
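First, 250 cells per well were seeded. Next, compound or vehicle (23 nL) was pinned in, plates sat 48 hr at 37 C. Finally Hoechst was added for 40 min before fluorescence scanning.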
KB-3-1 tox = kills parental KB-3-1 adenocarcinoma cells; Potency, µM (highest dose often 46.1 µM), hits mostly cytotoxic; 1.4% of 400,000 active; KB-3-1 viability, CellTiter-Glo ATP luminescence, 72 h; further: nearly all actives have a fitted effect of over 60% in size
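KB-3-1 cells, DMEM (no phenol red) + 10% FBS; compound by pin transfer, 72 h, 37 °C. Readout: CellTiter-Glo luminescence after 10 min. Data normalized, curve-fitted.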
DRD3 agonist = activates the human D3 dopamine receptor. AID 652048. D3R DiscoveRx beta-arrestin cells, luminescence, 90 min. max activation, %. P35462. 0.58% of 410,000 active; in the data active means max activation above about 30%
Target sequence (P35462 whole entry, looked up): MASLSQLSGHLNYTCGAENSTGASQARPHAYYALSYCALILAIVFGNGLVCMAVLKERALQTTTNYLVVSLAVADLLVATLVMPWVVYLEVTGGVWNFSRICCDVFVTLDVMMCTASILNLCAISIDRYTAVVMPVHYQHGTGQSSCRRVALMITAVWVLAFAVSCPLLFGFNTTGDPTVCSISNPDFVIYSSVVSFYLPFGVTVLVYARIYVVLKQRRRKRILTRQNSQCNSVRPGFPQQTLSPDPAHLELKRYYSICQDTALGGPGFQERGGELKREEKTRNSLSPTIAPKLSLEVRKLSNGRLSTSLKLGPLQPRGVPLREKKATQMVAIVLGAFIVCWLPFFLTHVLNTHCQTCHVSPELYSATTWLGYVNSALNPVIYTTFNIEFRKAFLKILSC
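Cells at 1500/well, incubated overnight, then treated with pinned compounds (dopamine as control) for 90 min at 37 degrees C. DiscoveRx reagent added for 30 - 60 minutes at room temperature; luminescence read.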
DRD3 antagonist = antagonists of human D3 dopamine receptor. P35462. D3R cells, DiscoveRx beta-arrestin luminescence, antagonist mode; stronger effect = lower value. max response, negative = inhibition, %. 2.5% of 360,000 active; in the data active means max response below about -50%; inconclusive means no clear call, values can overlap the other calls
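Cells expressing the human receptor were seeded at 1500 cells/well, incubated overnight at 37 degrees C in 5% CO2, then exposed to library compounds with dopamine controls for 90 minutes at 37 degrees C before luminescent detection.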
KB-V1 MDR tox = KB-V1 MDR subline cytotoxicity. 3.4% of 400,000 active. KB-V1 MDR cells viability, CellTiter-Glo, 72 h. Potency, µM (series often up to 46.1 µM), most hits filed as cytotoxic. AID 1347076; further: nearly all actives have a fitted effect of over 60% in size
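Following 72 h at 37 degrees C with compound, KB-V1 cell viability was read by CellTiter-Glo luminescence, medium being phenol-red-free DMEM plus 10% FBS; concentration-response parameters came from normalized, curve-fitted qHTS data.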
Of the large screens only hits and unclear results are named; the others gave an inactive call. Unless noted, the call rests on the fitted dose curve; in most records, active means well fitted curve in the direction sought with a large enough effect; inconclusive means small, poorly fitted or top-dose-only effect, or another doubt; inactive means no such curve, though single readings can be large; an effect the other way counts as inactive or inconclusive.

COc1ccc2c(c1)CCc1c-2nc2ccccc2c1N1CCOCC1	MCF10A rerep 16µM, SW480 rerep inconclusive, KB-3-1 tox inconclusive, KB-V1 MDR tox inconclusive
CCc1ccc(-n2c(=S)sc3c(=O)[nH]c(SCC(=O)NC4CCCCC4)nc32)cc1	DRD3 antagonist -51 (no result: MCF10A rerep, SW480 rerep)
COc1cccc(C(=O)NNC(=O)C(=O)Nc2cccc(Cl)c2C)c1	SW480 rerep 23µM
CC1CCCC(C)N1CCCNC(=O)Cn1ncc2c([nH]c3ccccc32)c1=O (centres undefined)	none
COc1ccccc1NC(=O)CCN1CCN(Cc2ccccc2)CC1	DRD3 antagonist -55, KB-V1 MDR tox inconclusive
CCOC(=O)CC(=O)CSc1nc2c(sc(=S)n2-c2ccccc2)c(=O)[nH]1	MCF10A rerep 16µM
Cc1ccnc(NC(=O)c2ccccc2NC(=O)c2ccc(Cl)cc2Cl)c1	MCF10A rerep 6.5µM, SW480 rerep 4.6µM, KB-3-1 tox 5.8µM, KB-V1 MDR tox 3.3µM
CC[C@H]1NC(=O)[C@@H](NC(=O)c2ncccc2O)[C@@H](C)OC(=O)[C@H](c2ccccc2)NC(=O)[C@@H]2CC(=O)CCN2C(=O)[C@H](Cc2ccccc2)N(C)C(=O)[C@@H]2CCCN2C1=O	none (no result: MCF10A rerep, SW480 rerep, KB-3-1 tox, DRD3 antagonist, KB-V1 MDR tox)
C=CCn1c(COc2ccc3c(c2)CCCC3)nnc1SCC(=O)Nc1cccc(SC)c1	KB-3-1 tox inconclusive, KB-V1 MDR tox 15µM
O=C1c2ccccc2N[C@@H]2C=CC[C@@H]2N1O	SW480 rerep 26µM
C=C1C(=O)O[C@@H]2[C@H]1[C@@H](OC(=O)/C(C)=C/C)C/C(C)=C\C(=O)/C=C(\C)[C@@H]2O	SW480 rerep inconclusive, KB-3-1 tox 2.9µM, DRD3 antagonist -52, KB-V1 MDR tox inconclusive
Cc1sc(NC(=O)c2ccco2)c(C(c2cccnc2)N2CCCC2)c1C (centres undefined)	MCF10A rerep 21µM, SW480 rerep inconclusive
Cc1occc1C(=O)Nc1ccc(OCc2ccccc2)cc1	KB-V1 MDR tox 16µM
Cc1c(C(=O)OCc2ccccc2)[nH]c2c1C(=O)CC(c1ccc(Cl)cc1)C2 (centres undefined)	none (no result: MCF10A rerep, SW480 rerep, KB-3-1 tox, DRD3 antagonist, KB-V1 MDR tox)
O=C1c2[nH]nc(-c3ccccc3)c2C(c2ccccc2)N1c1cccc(C(F)(F)F)c1 (centres undefined)	KB-3-1 tox inconclusive, KB-V1 MDR tox 16µM (no result: MCF10A rerep, SW480 rerep, DRD3 antagonist)
CC(=O)Nc1ccc(C2=NN(c3ccccc3)C(c3cccs3)C2)cc1 (centres undefined)	MCF10A rerep inconclusive, SW480 rerep 12µM
CN1c2ccccc2C(C)(C)C12C=Nc1c(cc(N3CCOCC3)c3ccccc13)O2 (centres undefined)	MCF10A rerep 7.3µM, SW480 rerep 21µM, KB-3-1 tox inconclusive, DRD3 antagonist inconclusive
Oc1cccc2ccc(/C=C/c3cccs3)nc12	MCF10A rerep inconclusive, SW480 rerep 11µM, KB-3-1 tox inconclusive, DRD3 antagonist -57
CCc1ccc([C@@H]2CC=C(C(=O)O)[C@H](c3ccc(C)cc3)N2S(=O)(=O)c2ccc(C)cc2)cc1	DRD3 antagonist inconclusive
C=CCc1ccccc1OCC(=O)O	none
CC1=C(C(=O)Nc2cccc(F)c2)C(c2ccsc2)C2=C(CC(C)(C)CC2=O)N1 (centres undefined)	MCF10A rerep 5.8µM, KB-3-1 tox 2.91µM, KB-V1 MDR tox 14.6µM (no result: SW480 rerep)
CC(=O)OC1CC2CCC1(C)C2(C)C (centres undefined)	none (no result: KB-3-1 tox, DRD3 agonist, DRD3 antagonist, KB-V1 MDR tox)
N#C/C(C(=O)NCCc1ccccc1)=C1/N=C(NC(=O)c2cccs2)c2ccccc21	MCF10A rerep 8.2µM, KB-3-1 tox inconclusive
Cc1ccc(NC2(c3ccccc3)C(=O)c3ccccc3C2=O)cc1F	none (no result: MCF10A rerep, SW480 rerep, DRD3 antagonist)
C=CCNc1nc(Cl)nc(Nc2ccccc2)n1	none
Cc1cccc(-c2nc3scc(CCNC(=O)c4ccccc4Cl)n3n2)c1	none (no result: MCF10A rerep, SW480 rerep, DRD3 antagonist)
O=C(Nc1ccccc1)c1cc2c(-c3ccccc3)nn(-c3ccccc3)c2s1	KB-V1 MDR tox inconclusive (no result: MCF10A rerep, SW480 rerep, DRD3 antagonist)
O=C(Nc1ccc(Cl)cc1)c1cc(S(=O)(=O)N2CCCc3ccccc32)ccc1F	none (no result: MCF10A rerep, SW480 rerep, KB-3-1 tox, DRD3 antagonist, KB-V1 MDR tox)
Cc1cc(-c2ccccc2)nc2oc(C(=O)NN)c(N)c12	MCF10A rerep inconclusive, SW480 rerep inconclusive
CCN(CC)CCNC(=O)C(=O)Nc1c2c(nn1-c1ccc(F)cc1)CSC2	none (no result: MCF10A rerep, SW480 rerep, DRD3 antagonist)
CCN(CC)C(=O)C1CCCN(Cc2sccc2C)C1 (centres undefined)	DRD3 antagonist -62.5
O=S(=O)(Nc1ccc2c3c(cccc13)CC2)c1ccccc1	none (no result: MCF10A rerep, SW480 rerep)
Cc1ccc(NC(=O)/C(C#N)=C/c2ccc(C)s2)c(C)c1	none
Cc1ccc(S(=O)(=O)N2CCCC2C(=O)NCc2ccccc2Cl)cc1 (centres undefined)	none
Cc1ccc2c(c1)[C@H]1[C@H](CO2)[C@H](c2ccccc2)[C@]2(C)C(=O)Nc3ccccc3C(=O)N12	MCF10A rerep 3.3µM, SW480 rerep 9.2µM, DRD3 antagonist inconclusive, KB-V1 MDR tox inconclusive
CC1=C(C(=O)Nc2cc(Cl)ccc2C)C(c2ccccc2F)n2ncnc2N1 (centres undefined)	KB-V1 MDR tox 18.4µM (no result: MCF10A rerep, SW480 rerep, DRD3 antagonist)
CCCCOc1ccc(-c2nnn(CC(=O)NCCc3c[nH]c4ccccc34)n2)cc1	MCF10A rerep inconclusive, KB-V1 MDR tox 16.4µM
C=CCN(C(=O)CN1CCCCC1)c1nc(-c2ccccc2)cs1	MCF10A rerep inconclusive
Cc1cc(C)cc(NS(=O)(=O)c2ccc(NC(=S)NC(=O)c3ccc(Br)o3)cc2)c1	KB-3-1 tox inconclusive, KB-V1 MDR tox 18µM
NC(=O)C1(N2CCCCC2)CCN(Cc2ccccc2Cl)CC1	MCF10A rerep 16µM, SW480 rerep 12µM, KB-V1 MDR tox inconclusive
COCCCNC(=O)C1CCCN(c2ncnc3onc(C)c23)C1 (centres undefined)	none (no result: MCF10A rerep, SW480 rerep, DRD3 antagonist)
CCCCCOC(=O)C1=C(C)Nc2nnnn2C1c1ccccc1Cl (centres undefined)	MCF10A rerep inconclusive, DRD3 antagonist inconclusive, KB-V1 MDR tox 21µM
COc1ccccc1NC(=O)CN1CCCCCC1	none
CCN(Cc1ccccc1)C(=O)C1CCN(Cc2ccc(OC)c(OC)c2OC)CC1	DRD3 antagonist -51, KB-V1 MDR tox 8.2µM
Cc1c(C(=O)OC2CCCC2)[nH]c2c1C(=O)CC(c1ccco1)C2 (centres undefined)	MCF10A rerep inconclusive, SW480 rerep inconclusive, KB-3-1 tox 0.517µM, KB-V1 MDR tox 0.581µM
CC(C)(C)c1ccc(OCCNCc2ccccc2)cc1	DRD3 antagonist -53, KB-V1 MDR tox inconclusive
COc1ccc(C(=O)/C=C2\Sc3ccccc3N2C)cc1	MCF10A rerep inconclusive, SW480 rerep inconclusive, KB-V1 MDR tox inconclusive
Brc1ccccc1OCCNCc1ccccc1	DRD3 antagonist -71

Screening results (PubChem)
